Assay outcomes deposited in PubChem BioAssay by National Center for Advancing Translational Sciences (NCATS).
HT1080 IDH1KD tx: kills HT-1080 cells with IDH1 knockdown; Potency, µM (series often up to 46.1 µM), inactives show at the top dose activity, negative = toxicity, usual class: cytotoxic; HT-1080 IDH1 knockdown viability, ATP luminescence, 48 h; AID 686971; 360,000 tested, 2% active;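 further: potency means the concentration at half of the fitted maximal effect; 0% = DMSO wells and -100% = cell-free medium wells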
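CellTiter-Glo luminescence after 48 h compound exposure at 37 degrees C of IDH1-knockdown HT-1080 cells in 5% FBS RPMI. %Activity scaled between DMSO wells and cell-free media wells, with curves fitted and assigned curve classes.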
DT40 TDP1 no CPT: qHTS for Inhibitors of human tyrosyl-DNA phosphodiesterase 1 (TDP1): qHTS in cells in absence of CPT | DT40 Tdp1-/- hTDP1 cells, no CPT, ATP luminescence, 48 h | Potency, µM (highest dose often 46.2 µM), for inactives: top-dose activity change, negative = growth inhibition, actives largely listed as inhibitors | 420,000 tested, 15% active | AID 686978, 2013; further: potency means the concentration at half of the fitted maximal effect; nearly all actives have a fitted effect of over 55% in size
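Readout: luminescence from CellTiter-Glo after 30 min in the dark at RT. Cells: DT40 Tdp1-/- with stable hTDP1, 400/well. Exposure: compounds alone, ≥48 hr, 37 °C.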
DT40 TDP1 CPT: growth inhibition of DT40 Tdp1-/-;hTDP1 cells with camptothecin (screen for TDP1 inhibitors); chicken DT40 Tdp1-/-;hTDP1 cells + 20 nM CPT, ATP luminescence, 48 h; Potency, µM (titrated, usually from 46.2 µM), for the others: at the highest dose activity change, negative = growth inhibition, usual class: inhibitors; 420,000 tested, 12% active; AID 686979; further: potency means the concentration at half of the fitted maximal effect; nearly all actives have a fitted effect of over 55% in size
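Chicken DT40 Tdp1-/- cells complemented with human TDP1, 400 cells/well, exposed to compounds plus 20 nM camptothecin for at least 48 h at 37 C; viability read as ATP content by CellTiter-Glo luminescence.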
IL1B secr inh: blocks inflammasome-driven IL-1 beta release. THP-1 LPS/ATP IL-1B secretion, AlphaLISA, 16 h; stronger effect = lower value. activity change, % at 57.5 µM. 360,000 tested, 4.7% active; in the data active means activity change below about -50%; inconclusive means mostly about -30% to -49%
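Secreted IL-1B measured by AlphaLISA bead assay after 16 h compound exposure of THP-1 cells; compounds (final up to 57.5 uM) added 1 h before LPS (250 ng/mL) and ATP (1.25 mM) stimulation; lower signal means less secretion.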
HT1080NT lethal: kills 2HG-producing HT-1080-NT fibrosarcoma cells | HT-1080-NT fibrosarcoma viability, CellTiter-Glo ATP luminescence, 48 h | Potency, µM (titrated, usually from 46.1 µM), for the others: at the top dose activity, negative = less viability, hits mostly cytotoxic | 360,000 tested, 1.6% active | AID 686970;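 further: NT is the 2HG producing partner of a matched IDH1 knockdown line; potency means the concentration at half of the fitted maximal effect; 0% = DMSO-treated cells and -100% = media-only wells without cells; nearly all actives have a fitted effect of over 55% in size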
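Viability by CellTiter-Glo luminescence after 48 h compound exposure at 37C of HT-1080-NT cells (750/well, RPMI, 5% FBS). % activity scaled between DMSO wells and medium-only wells, then curve-fitted and categorized by curve class.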
Starred values were filed as active, the others as inactive; ? = inconclusive; nt = no result shown. Most compounds without a hit are left out; they make up all but 19% or so of the library. Unless noted, the call rests on the fitted dose curve; in most records, active means well fitted curve in the direction sought with a large enough effect; inconclusive means small, poorly fitted or top-dose-only effect, or another doubt; inactive means no such curve, though single readings can be large; an effect the other way counts as inactive or inconclusive. Unless noted, on the % scale 0 is the no-effect control and ±100 the full control effect.

SMILES	HT1080 IDH1KD tx	DT40 TDP1 no CPT	DT40 TDP1 CPT	IL1B secr inh	HT1080NT lethal
S=c1[nH]nc(C(c2ccccc2)C2CCCCC2)o1 (stereo not drawn)	16.0%	-16.7%	-17.3%	17.5	27.5%
CN1C(=O)C(O)(CC(=O)c2cccnc2)c2ccccc21 (stereo not drawn)	4.2%	10.3µM*	11.6µM*	16.4	3.5%
COc1ccc(-c2cc(C(=O)OCC(=O)c3c(N)n(C)c(=O)n(C)c3=O)c3ccccc3n2)cc1	11.9%	1.64µM*	4.11µM*	-53.5*	20.1%
CN1CCN(C2CCCCC2NS(=O)(=O)c2ccc(Cl)cc2)CC1 (stereo not drawn)	-13.6%	4.9%	-17.2%	0.0	-13.7%
O=C1c2ccccc2C(c2nnnn2-c2ccc3c(c2)OCCO3)N1Cc1ccco1 (stereo not drawn)	7.5%	?	?	-3.6	18.4%
COC(=O)[C@@]12CCCCN1[C@H](c1ccc(-c3cc(C(C)=O)cs3)cc1)[C@H]1C(=O)N(C)C(=O)[C@H]12	2.6%	3.66µM*	5.17µM*	6.1	-7.8%
CC1(C(=O)Nc2ccc(Cl)cc2)Cc2c(-c3cccc(C(N)=O)c3)ccnc2O1 (stereo not drawn)	4.61µM*	5.8µM*	3.66µM*	0.0	?
COc1ccc(CCNC(=O)C2CCC(CNS(=O)(=O)c3ccc(C)cc3)CC2)cc1OC (stereo not drawn)	nt	-28.2%	-18.1%	nt	nt
Cc1ccc(NC(C(=O)c2ccccc2)c2ccccc2)cc1 (stereo not drawn)	?	13µM*	?	-73.4*	23.1µM*
CCn1cc(Br)c(C(=O)Nc2ccc(F)cc2F)n1	19.0%	-9.3%	-0.2%	-10.9	14.4%
Cc1cccc(Cn2c(=O)n(CC3CCC(C(=O)N4CCOCC4)CC3)c(=O)c3sccc32)c1 (stereo not drawn)	nt	18.4µM*	23.1µM*	nt	nt
N#Cc1ccccc1S(=O)(=O)N1CCN(c2nc(-c3ccccc3)nc3ccccc23)CC1	12.8%	11.2µM*	16.4µM*	4.3	16.9%
COc1ccc2c(c1)c(C(=O)N/N=C/c1ccccc1Cl)c(C)n2C	4.2%	8.2µM*	20.6µM*	-18.8	-2.0%
CC(C)C#Cc1ccc2c(c1)O[C@@H](CN(C)S(=O)(=O)c1cn(C)cn1)[C@@H](C)CN([C@H](C)CO)S2(=O)=O	0.7%	?	?	-1.8	-3.4%
CCN(CC)S(=O)(=O)c1ccc(C(=O)Nc2ccc(Cc3ccncc3)cc2)cc1	-15.4%	14.6µM*	16.4µM*	-83.4*	0.8%
O=C(C1CCN(S(=O)(=O)c2cccc3cccnc23)CC1)N1CCN(c2ccccc2)CC1	1.3%	-25.9%	-29.2%	11.8	-2.9%
COc1ccccc1CNc1ccccc1F	14.7%	-19.3%	?	16.3	2.4%
CS(=O)(=O)N(CC(=O)NCc1ccc2c(c1)OCO2)Cc1ccccc1	-6.8%	20.6µM*	29.1µM*	-5.3	-12.7%
Cc1[nH]c2ccccc2c1C(=O)C(C)Sc1nc2ccccc2c(=O)n1Cc1cccnc1 (stereo not drawn)	nt	11.2µM*	7.94µM*	nt	nt
Cc1ccc2ncnc(Nc3ccccc3)c2c1	-2.8%	?	-22.1%	-3.0	-1.7%
CC(=O)c1cccc(OCC(=O)N2CCN(c3ccc(C(F)(F)F)cn3)CC2)c1	11.4%	14.6µM*	?	-2.2	9.8%
Cc1cc(NC(=O)CSCC(=O)Nc2ccccc2N2CCCCC2)no1	-20.3%	-27.3%	-19.3%	3.2	-6.4%
CC(=O)N[C@@H](Cc1c[nH]c2ccccc12)C(=O)OCC(=O)Nc1cc(C)on1	12.3%	-9.8%	-12.9%	-3.5	16.8%
COc1ccc(N2C(=O)C(Cl)=C(Nc3c(C)n(C)n(-c4ccccc4)c3=O)C2=O)cc1	-1.0%	5.8µM*	2.59µM*	-13.2	1.3%
CCOc1cc(OCC)cc(C(=O)N2CCC[C@H]2C(=O)N2CCC[C@H]2C(=O)NCc2ccccn2)c1	14.3%	-4.0%	5.9%	-7.5	24.2%
SMILES	HT1080 IDH1KD tx	DT40 TDP1 no CPT	DT40 TDP1 CPT	IL1B secr inh	HT1080NT lethal
O=C(NCc1cccc(F)c1)c1ccc2nc(CCc3ccccc3)oc2c1	nt	?	20.6µM*	nt	nt
COc1ccc(Cl)c2sc(N(CCN(C)C)C(=O)c3ccc4c(c3)OCCO4)nc12	-13.2%	?	?	-95.6*	-25.2%
Cc1cccc(-n2c(CNC(=O)c3cccc(F)c3)nnc2SCC(=O)Nc2ccccc2F)c1	nt	?	-18.5%	nt	nt
COCCn1c(SCC(=O)NC2(C#N)CCCCC2)nc2ccccc2c1=O	12.4%	1.8%	-12.0%	0.0	-4.2%
CCOc1ccc(/C(O)=C2/C(=O)C(=O)N(CC3CCCO3)C2c2cccs2)cc1 (stereo not drawn)	24.0%	?	-17.2%	0.0	-0.7%
CCC(=O)N1CCN=C1SCc1cccc(C(F)(F)F)c1	-4.2%	?	?	-7.0	-1.3%
CCOC(=O)OC(C)OC1=C(C(=O)Nc2ccccn2)N(C)S(=O)(=O)c2ccccc21 (stereo not drawn)	nt	2.11µM*	?	nt	nt
COc1ccc(C2=NN(C(=O)c3ccccc3)C(c3ccc(OC)c(OC)c3)C2)cc1OC (stereo not drawn)	-6.2%	4.0%	-26.1%	?	0.0%
COc1ccc(CNC(=O)c2ccc(CS(=O)(=O)Cc3ccccc3F)o2)cc1	5.6%	16.4µM*	?	2.1	0.0%
Cc1ccc(Oc2nc(CN3CCOCC3)nc3sc4c(c23)CCC(C)C4)cc1 (stereo not drawn)	-11.0%	?	?	-57.3*	-1.7%
CC(NC(=O)c1ccc2nc(CCc3ccccc3)oc2c1)c1ccccc1 (stereo not drawn)	nt	?	20.6µM*	nt	nt
CCOC(=O)N1CCN(C(=O)Cn2nc(C)n3nc(-c4ccc(OC)cc4)cc3c2=O)CC1	16.2%	?	?	4.4	5.6%
O=C(NCCc1nnc2n1CCN(Cc1ccccn1)CC2)c1ccc(F)cc1	nt	-14.5%	-0.8%	nt	nt
COc1cc(OC)cc(C(=O)Nc2ccc3nc4n(c(=O)c3c2)CCCCC4)c1	-21.3%	11.6µM*	?	-10.0	-29.9%
CNC(=O)CSc1nc2cccnc2n1C1CCCCC1	3.5%	?	-15.2%	19.2	6.8%
CCc1ccc(OCC(=O)Nc2cc3oc4ccccc4c3cc2OC)c(Br)c1	nt	-14.3%	-5.4%	nt	nt
COc1ccc(Cl)cc1NC(=S)NCCC(c1ccccc1)c1ccccc1	1.4%	23.1µM*	23.1µM*	4.7	3.3%
Cc1ccc2c(cnn2C(=O)CCCC(=O)NCc2ccc(Cl)cc2)c1	?	?	23.1µM*	-4.9	?
Cc1cc(C)n(-c2ccc(NC(=O)C3CCCCN3Cc3cccc4c3OCO4)cc2)n1 (stereo not drawn)	?	?	?	4.8	-24.8%
C#CC[N+](C)(C)CCCCCCCC	?	?	?	-54.3*	?
